Screening data (PubChem)
Shown are actives, neighbours in structure and some others; about 11% of the full set was active somewhere.
MCF10A rerep: induces DNA re-replication in MCF 10a normal breast cells; MCF 10A DNA re-replication, Hoechst nuclear intensity, 48 h; Potency, µM (top dose mostly 46.1 µM), usual class: activators; actives 2.9% (n = 350,000); AID 624296; further: nearly all actives have a fitted effect of over 50% in size
VP16 counter: counter-screen for ROR gamma inhibitors: Gal4-VP16 reporter; Drosophila S2 Gal4-VP16 UAS-luciferase, luminescence, 20 h; Potency, µM (series often up to 53.6 µM), actives largely listed as inhibitors; actives 3.5% (n = 310,000); AID 2546;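 further: Gal4-VP16 expression switched on by copper sulfate through the metallothionein promoter; nearly all actives have a fitted effect of over 50% in size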
IL1B secr inh: inhibitors of inflammasome signaling (IL-1 beta secretion); actives 4.7% (n = 360,000); THP-1 LPS/ATP IL-1B secretion, AlphaLISA, 16 h; active compounds read low; AID 743279; activity change, % at 57.5 µM; in the data active means activity change below about -50%; inconclusive means mostly about -30% to -49%
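Secreted IL-1B measured by AlphaLISA bead assay after 16 h compound exposure of THP-1 cells; compounds (final up to 57.5 uM) added 1 h before LPS (250 ng/mL) and ATP (1.25 mM) stimulation; lower signal means less secretion.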
RORg inh: ROR gamma (mouse) transcription inhibition. P51450. Drosophila S2 Gal4-RORgamma UAS-luciferase reporter, 20 h. Potency, µM (highest dose often 53.6 µM), hits mostly inhibitors. actives 5.4% (n = 310,000); further: nearly all actives have a fitted effect of over 60% in size
Target sequence (P51450 whole entry, looked up, the tested form may be a part): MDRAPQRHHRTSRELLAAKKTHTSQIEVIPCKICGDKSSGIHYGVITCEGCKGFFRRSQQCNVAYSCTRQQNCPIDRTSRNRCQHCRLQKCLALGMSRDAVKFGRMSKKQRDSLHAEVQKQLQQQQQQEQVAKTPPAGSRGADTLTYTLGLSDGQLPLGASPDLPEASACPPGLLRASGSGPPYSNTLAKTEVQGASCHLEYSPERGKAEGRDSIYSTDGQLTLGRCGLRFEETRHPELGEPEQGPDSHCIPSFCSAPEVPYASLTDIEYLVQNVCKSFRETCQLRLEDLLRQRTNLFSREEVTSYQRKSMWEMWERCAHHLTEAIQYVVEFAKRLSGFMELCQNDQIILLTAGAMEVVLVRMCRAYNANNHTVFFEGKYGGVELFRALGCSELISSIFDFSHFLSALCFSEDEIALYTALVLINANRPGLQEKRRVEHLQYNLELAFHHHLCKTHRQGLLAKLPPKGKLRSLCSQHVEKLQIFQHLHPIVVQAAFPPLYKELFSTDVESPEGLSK
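Read-out: Photinus luciferase luminescence; inhibitors lower reporter signal. Insect Schneider cells with Gal4-ROR gamma fusion under metallothionein promoter, UAS reporter; 700 uM final copper sulfate induction, 20 hr, ambient temperature.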
SW480 rerep: DNA re-replication induction in SW480 cells; SW480 DNA re-replication, Hoechst DNA content imaging, 48 h; Potency, µM (titrated, usually from 46.1 µM), most hits filed as activators; actives 1.8% (n = 340,000); further: nearly all actives have a fitted effect of over 55% in size
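Image-based DNA-content assay: after two days of treatment, nuclei were labelled with the DNA dye Hoechst and imaged, and hits were compounds raising the count of nuclei showing high fluorescence intensity.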
A number is an active result; – = inactive; ? = inconclusive; · = no result given; [ ] = remark or other dose. Unless noted, the call rests on the fitted dose curve; in most records, active means well fitted curve in the direction sought with a large enough effect; inconclusive means small, poorly fitted or top-dose-only effect, or another doubt; inactive means no such curve, though single readings can be large; an effect the other way counts as inactive or inconclusive.

SMILES	MCF10A rerep	VP16 counter	IL1B secr inh	RORg inh	SW480 rerep
O=C1C=C(NCc2ccc(Cl)c(Cl)c2)CC1	–	–	–	–	–
COCCC(=O)N1CCC(Oc2ccc(C(=O)NCCC3=CCCCC3)cc2)CC1	?	–	–	–	–
Cc1ccsc1/C=N/NC(=O)c1ccco1	–	–	–	–	–
CN(C)CCNC(=O)c1cccc2nc3c(ccc4ccccc43)nc12	–	·	-101.3	·	?
Cc1cc(OCC(O)CN2CCc3ccccc3C2)ccc1Cl (stereo unspecified)	–	?	-61.7	–	–
O=C(c1ccco1)N1N=C(c2ccc(Cl)cc2)CC1(O)C(F)(F)F (stereo unspecified)	–	5.6µM	?	?	–
CC(Sc1nc2ccccc2s1)C(=O)N(C)Cc1ccccc1 (stereo unspecified)	–	–	-67	?	–
CCC(=O)Nc1cccc(C2=NN(c3ccccc3)C(c3ccc(OC)cc3)C2)c1 (stereo unspecified)	?	–	–	–	18µM
CC12CCC3c4ccc(O)cc4CCC3C1CC(=NO)C2O (stereo unspecified)	–	·	–	·	–
CC1(C)C2CCC1(C)C(NC(=O)/C=C/c1ccccc1)C2 (stereo unspecified)	–	18µM	–	?	?
CN(C)C(=S)Nc1nc2ccccc2s1	–	1.3µM	–	0.5µM	–
Nc1nc(Cl)nc2c1ncn2C1OC(CO)C(O)C1F (stereo unspecified)	·	?	·	–	·
COc1cc(CNc2ccc3[nH]c(=O)[nH]c3c2)ccc1OCc1ccccc1F	–	–	?	?	–
O=C(Cc1cccs1)N/N=C/c1ccccc1	–	–	–	–	–
Cc1ccc(-c2cnc(C(O)c3ccc(C)cc3)[nH]2)cc1 (stereo unspecified)	·	·	–	·	·
CC1(C)SC(=S)N(/N=C/c2ccccc2)C1N(O)C(=O)Nc1ccc([N+](=O)[O-])cc1 (stereo unspecified)	–	3.55µM	?	?	–
COCCNC(=S)Nc1cc2oc3ccccc3c2cc1OC	–	7.1µM	–	5.6µM	?
COc1ccc(-c2oc3c(c2C#CC(C)(C)O)C(OC)CCC3)cc1 (stereo unspecified)	·	·	-59.2	·	·
CCC(=O)c1ccc(OCC(=O)O)cc1	–	–	–	–[10 µM]	?
CC(c1ccco1)N(C(=O)c1cc(Cl)cc(Cl)c1)c1ccccn1 (stereo unspecified)	–	–	–	–	–
CN1CCN(NC(=O)Nc2ccc(Br)cc2Cl)CC1	–	–	-50	–	–
O=C(NNS(=O)(=O)c1ccccc1[N+](=O)[O-])c1cccc(Cl)c1	–	–	–	–	0.517µM
O=C(/C=C/Nc1cccc(F)c1)c1ccco1	–	?	–	?	–
CC(=O)c1cccc(NC(=S)NC(=O)Cc2ccc(Cl)cc2)c1	–	?	–	10µM	–
CCOc1ccc(Nc2nc(NCC3CCCO3)c3ccccc3n2)cc1 (stereo unspecified)	?	?	-98.3	?	?
SMILES	MCF10A rerep	VP16 counter	IL1B secr inh	RORg inh	SW480 rerep
CCOC(=O)c1ccc(CSC(=N)N)o1	?	–	–	–	20.6µM
CCCCCCCCN1C(=O)[C@H](CC(=O)NCc2cccc(C(F)(F)F)c2)C[C@@]2(C(=O)OC)CC(C)(C)CC=C12	·	·	–	·	·
CCCCOCCCNC(=O)C1CCCCC1	11.6µM	–	–	–	?
CC(=O)NCCOC(=O)c1nn(Cc2ccccc2)c(=O)c2ccccc12	–	–	–	–	–
CC(C)(C)NC(=O)[C@@H]1C[C@H]2CCCC[C@@H]2CN1C[C@H](O)[C@H](Cc1ccccc1)NC(=O)[C@@H](CC(N)=O)NC(=O)c1ccc2ccccc2n1	·	–	·	–	·
CN(C(=O)c1cccc(NC(=O)Cc2ccc(NC(=O)C3CCN(C(=O)C4CC4)CC3)cc2)c1)C1CCCCC1	–	·	–	·	–
CCOc1ccc(C2C(C(=O)OC)=CN(C(C)c3ccccc3)C=C2C(=O)OC)cc1 (stereo unspecified)	16.4µM	–	–	–	?
Cc1cc(C(=O)N2CC=C(c3ccccc3)CC2)c2ccccc2n1	?	·	–	·	1.3µM
CN(C)c1ccc(NS(=O)(=O)c2ccc(Cl)cc2)cc1	–	–	–	–	20.6µM
CCC1C/C(=C\c2cc(OC)c(OC)cc2OC)C(=O)/C(=C/c2cc(OC)c(OC)cc2OC)C1 (stereo unspecified)	4.6µM	–	-70	–	18µM
CCOC(=O)CCc1c(C)c2ccc(OCc3ccc([N+](=O)[O-])cc3)cc2oc1=O	–	–	–	–	–[9.22 µM]
Cc1[nH]n(C(N)=S)c(=O)c1N=Nc1cccc(Cl)c1	?	1.6µM	–	0.28µM	–
COc1ccc(C(=O)CSc2nnc(CCc3ccccc3)n2-c2ccccc2)cc1	7.3µM	?	–	16µM	–
COc1ccc(NC(=O)c2nc[nH]c2C(=O)Nc2ccccc2C)cc1	?	8.91µM	–	3.16µM	18.4µM
CC(C)(C)C1CC=C2C(C#N)=C(N)C(C#N)(C#N)C(c3cccs3)C2C1 (stereo unspecified)	·	–	·	–	·
CCOC(=O)C1CCCN(C(=O)c2cccc(OC(F)(F)F)c2)CC1 (stereo unspecified)	·	·	–	·	·
Cc1c(C(=O)OCC(=O)Nc2ccccc2OC(F)F)cccc1[N+](=O)[O-]	–	–	–	–	–
Cc1ccc(S(=O)(=O)N(C(=N)N)c2nc(N(C)C)nc(N(C)C)n2)cc1	·	–	·	–	·
CC1(C)Cc2c(cnn2-c2ccc(F)cc2)C(NC(=O)c2ccco2)C1 (stereo unspecified)	–	–	–	–	–
Cc1ccc(C(=O)COC(=O)C2C3C=CC(C3)C2C(=O)OCC(=O)c2ccc(C)c(C)c2)cc1C (stereo unspecified)	–	–	-53.5	?	–
N#CC1=C(N)Oc2cc(N)ccc2C1c1cccc(F)c1 (stereo unspecified)	13µM	–	–	–	12µM
COc1cccc2sc(N(CCN(C)C)C(=O)/C=C/c3cccs3)nc12	?	?	–	?	–
S=C(Nc1ccc(Cl)cc1)c1nc2ccccc2[nH]1	?	20µM	–	11µM	·
Cc1ccc(S(=O)(=O)N2CCN(C(=O)COC(=O)CCOc3ccccc3C)CC2)c(C)c1	–	·	–	·	–
